PubChem BioAssay (NCATS)
Inconclusive results are not listed. Where a call stands in place of a potency, no number is given. Unmarked numbers belong to inactive results. Active and inactive are the calls of the source. Calls follow the shape of the dose curve; as a rule, active = well fitted curve in the direction sought with a large enough effect; inconclusive = small, poorly fitted or top-dose-only effect, or another doubt; inactive = no such curve, though single readings can be large; an effect the other way counts as inactive or inconclusive. Peptide text beside a SMILES is read from it.

Experiments:
[1] = target: Cellular tumor antigen p53 (Homo sapiens) (UniProt P04637); assay: Primary qHTS for small molecule compounds that upregulate eGFP-tagged delta133p53alpha (in N-terminal) cells. (AID 2060322); details: NCI-H358 eGFP-delta133p53alpha fluorescence, 24 h; activation: active compounds read high; also: nearly all actives have a fitted effect of over 75% in size; also: potency is read from the fitted curve at half-maximal effect;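 as to activation: cells pre-induced with doxycycline then dosed without doxycycline; series mostly up to about 56 µM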
Summary of the method: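 NCI-H358 cells pre-induced 24 h with 10 ng/ml doxycycline for eGFP-delta133p53alpha, plated dox-free and exposed 24 h at 37C to titrated compounds. Fixed, Hoechst-stained; gated GFP peak intensity by laser scanning cytometry, normalized to DMSO (0%) and 57.5 uM 5-azacytidine (100%).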

[2] = target: Aldehyde dehydrogenase, mitochondrial (Homo sapiens) (UniProt P05091); assay: qHTS for Inhibitors of the Aldehyde Dehydrogenase Family (ALDH2) Primary screen (AID 2061308); also: nearly all actives have a fitted effect of over 55% in size
[3] = target: Retinaldehyde dehydrogenase 3 (Homo sapiens) (UniProt P47895); assay: qHTS for Inhibitors of the Aldehyde Dehydrogenase Family (ALDH1A3) Primary screen (AID 2061315)

Sequence of Cellular tumor antigen p53 (Homo sapiens) (P04637 whole entry, looked up): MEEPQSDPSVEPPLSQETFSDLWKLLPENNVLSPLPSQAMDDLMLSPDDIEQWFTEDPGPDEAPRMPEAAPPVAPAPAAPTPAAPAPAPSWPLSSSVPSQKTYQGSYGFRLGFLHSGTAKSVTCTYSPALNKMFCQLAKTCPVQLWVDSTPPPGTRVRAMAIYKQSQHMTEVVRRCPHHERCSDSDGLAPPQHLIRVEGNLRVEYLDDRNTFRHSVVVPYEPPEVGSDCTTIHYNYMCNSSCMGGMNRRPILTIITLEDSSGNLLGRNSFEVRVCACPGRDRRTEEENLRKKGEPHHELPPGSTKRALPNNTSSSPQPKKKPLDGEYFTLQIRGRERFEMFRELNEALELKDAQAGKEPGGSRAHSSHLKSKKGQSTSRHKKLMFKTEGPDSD

Compound	activation [1]	Potency [2]	Potency [3]	Potency [1]	activity change, negative = inhibition [2]	activity change, negative = inhibition [3]
CN(C)CC#CCCC(=O)C(O)(c1ccccc1)C1CCC1 (stereo not given)	8.33%	inactive	inactive			
C#CCOc1ccc2c(c1)c(-c1ccc(C(C)C)cc1)nc(=O)n2C(C)C	-0.893%	inactive	inactive			
COc1ccc(C[C@H]2COC(=O)[C@@H]2Cc2ccc(O[C@@H]3O[C@H](CO)[C@@H](O)[C@H](O)[C@H]3O)c(OC)c2)cc1OC	15.2%	inactive	inactive			
COc1c(O[C@@H]2O[C@H](CO)[C@@H](O)[C@H](O)[C@H]2O)c(CCC(=O)O)cc2ccoc12	-7.63%	inactive	inactive			
C=C1CC[C@H]2[C@@](C)(CCC(O)[C@@]2(C)CO)[C@@H]1/C=C/C(=C\C(=O)O)C(=O)O (stereo not given in full)	-2.29%	inactive	inactive			
CC1(C)CC[C@]2(C(=O)O[C@@H]3O[C@H](CO)[C@@H](O)[C@H](O)[C@H]3O)CC[C@]3(C)C(=CCC4[C@@]5(C)CC[C@H](O[C@@H]6O[C@H](C(=O)O)[C@@H](O)[C@H](O)[C@H]6O)[C@@](C)(CO)C5CC[C@]43C)C2C1 (stereo not given in full)	-1.53%	inactive	inactive			
CC1CCCC(SCC(O)C(=O)O)CC(=O)c2c(O)cc(O)cc2CC(=O)O1 (stereo not given)	-1.53%	inactive	inactive			
CC1OC(OC2C(OC(=O)[C@]34CCC(C)(C)C[C@H]3C3=CCC5[C@@]6(C)CC[C@H](OC7OC(C(=O)O)C(O)C(O)C7O)C(C)(C)C6CC[C@@]5(C)[C@]3(C)CC4O)OC(CO)C2O)C(O)C(O)C1OC1OCC(O)C(O)C1O (stereo not given in full)	-3.82%	inactive	inactive			
CO[C@H]1/C=C/C=C/C=C/C[C@H](OC(=O)[C@@H](C)NC(=O)C2CCCCC2)[C@H](C)[C@@H](O)/C(C)=C/CCc2cc(O)cc(c2)NC(=O)C1		inactive	inactive	2.81 µM (active)		
CC1=C[C@H]2[C@@H](CC1=O)[C@H](C)C[C@H](O)[C@H]2C(C)C	10.7%	inactive	inactive			
CC(C)=C1CC2[C@](C)(CC[C@@H](OC(=O)C3(C)OC3C)[C@@]2(C)O)CC1=O (stereo not given in full)	-20.6%	inactive	inactive			
Cc1cc(F)ccc1-c1nc(NCCN=C(N)NC#N)nc2c1ccc(=O)n2-c1c(F)cccc1F	-4.46%	inactive	inactive			
Cc1cc(CS(=O)(=O)c2ccccc2)cc(OCc2ccc(CN3CCCC3CO)cc2)c1 (stereo not given)	8.93%	inactive	inactive			
CC(C)CC(=O)O[C@@H]1OC=C(CO[C@@H]2O[C@H](CO)[C@@H](O)[C@H](O)[C@H]2O)[C@H]2[C@@H]3O[C@H]3[C@@](O)(CO)[C@@H]12	-3.05%	inactive	inactive			
Cn1ccc(NC(=O)c2cc(Oc3ccc(C(=O)N4CCC4)c(F)c3)c3c(c2)OC(C)(C)C3)n1	-12.3%	inactive	inactive			
COC(=O)c1cc(Br)cnc1N1CCC(NC2CCCCC2)C(O)C1 (stereo not given)	-10.3%	inactive	inactive			
COC(=O)C1=CO[C@@H](O[C@@H]2O[C@H](CO)[C@@H](O)[C@H](O)[C@H]2O)[C@H]2[C@@H]1[C@H](O)C[C@]2(C)O	3.57%	inactive	inactive			
CCOC(=O)[C@H](CCc1ccccc1)N[C@@H](C)C(=O)N1C2CCCCC2C[C@H]1C(=O)O (stereo not given in full)	-7%	inactive	inactive			
O=C(CCC1CCN(Cc2ccccc2)CC1)c1ccc2c(c1)NCCCC2	6.33%	inactive	inactive			
C[C@H]1CC[C@@]2(OC1)O[C@H]1CC3C4CC[C@H]5C[C@@H](O)[C@H](O)C[C@]5(C)C4=CC(=O)[C@]3(C)[C@H]1[C@@H]2C (stereo not given in full)	14.3%	inactive	inactive			
Nc1c(Br)cc(Br)cc1CNC1CCC(O)CC1 (stereo not given)	29.7%	inactive	inactive			
C[C@@H]1O[C@@H](O[C@H]2[C@H](O[C@H]3CC[C@@]4(C)C(CC[C@]5(C)C4C=C[C@]46OC[C@@]7(CCC(C)(C)C[C@H]74)[C@@H](O[C@@H]4O[C@@H](C)[C@H](O)[C@@H](O)[C@H]4O)C[C@]65C)[C@]3(C)CO)O[C@H](CO)[C@@H](O)[C@@H]2O[C@@H]2O[C@H](CO)[C@@H](O)[C@H](O)[C@H]2O)[C@H](O)[C@H](O)[C@H]1O (stereo not given in full)	0%	inactive	inactive			
O=C(O)C(Cc1ccccc1)NC(=O)C1CCCN1 (stereo not drawn) (H-Pro-Phe-OH; configuration not given here)	-13.7%	inactive	inactive			

Compound	activation [1]	Potency [2]	Potency [3]	Potency [1]	activity change, negative = inhibition [2]	activity change, negative = inhibition [3]
CC(=O)O[C@H]1C[C@@](O)(C(C)C)C2[C@@H](OC(=O)c3ccc(O)cc3)C[C@@]3(C)O[C@H]3C[C@]21C (stereo not given in full)	-6.11%	inactive	inactive			
CC(=O)[C@@H]1CC[C@]2(C(=O)O)CC[C@]3(C)C(CCC4[C@@]5(C)CC[C@H](O)C(C)(C)C5CC[C@]43C)C12 (stereo not given in full)	8.4%	inactive	inactive			
CC1(CCOC2OC(CO)C(O)C(O)C2O)CCC23OC2(C1)C(O)CC1C(C)(C(=O)O)CCCC13C (stereo not given)	-13.7%	inactive	inactive			
CCCCCOc1ccc(C2SC(=O)NC2=O)cc1OCC (stereo not given)	2.33%	inactive	inactive			
NC(=NCCCCCCN=C(N)/N=C(\N)Nc1ccc(Cl)cc1)/N=C(\N)Nc1ccc(Cl)cc1		inactive	inactive	30.1 µM (active)		
C/C=C1\[C@H](O[C@@H]2O[C@H](CO)[C@@H](O)[C@H](O)[C@H]2O)OC=C(C(=O)OC)[C@H]1CC(=O)O	3.82%	inactive	inactive			
Cc1cc(CS(=O)(=O)c2ccccc2)cc(OCc2ccc(CN3CCC[C@H]3CO)cc2)c1	-28.2%	inactive	inactive			
CC(C)C(N)C(=O)OCCOCn1cnc2c(=O)[nH]c(N)nc21 (stereo not given)	8.93%	inactive	inactive			
CC1(C)CC[C@]2(C(=O)O[C@@H]3O[C@H](CO)[C@@H](O)[C@H](O)[C@H]3O)CC[C@]3(C)C(=CCC4[C@@]5(C)C[C@@H](O)[C@H](O)[C@@](C)(CO)C5CC[C@]43C)C2C1 (stereo not given in full)	8.4%	inactive	inactive			
CC(C)(O)C1CCC(C)(C2CCC3(C)C4CCC5C(C)(C(=O)OC6OC(CO)C(O)C(O)C6O)C(O)CC(O)C56CC46CCC23C)O1 (stereo not given)	-11.5%	inactive	inactive			
CC1=CC(=O)CC2C1(O)CCC(C)C21CC(c2ccoc2)OC1=O (stereo not given)	6.87%	inactive	inactive			
N#CC1C(=O)N=C(c2cc(Cl)ccc2O)C=C1c1cc(OCc2ccccc2)cc(OCc2ccccc2)c1 (stereo not given)	-17.7%	inactive	inactive			
COc1ccc(-n2[nH]c3c(cnc4ccccc43)c2=O)cc1	-9.55%	inactive	inactive			
CC1CC2OC3(OC2C(C)(C)O)C1C1(C)CCC24CC25CCC(O[C@@H]2OC[C@@H](O)[C@H](O)[C@H]2O)C(C)(C)C5CC=C4C1(C)C3O (stereo not given in full)	-18.8%	inactive	inactive			
C[C@@H]1O[C@@H](O[C@H]2[C@H](OC(=O)[C@]34CCC(C)(C)C[C@H]3C3=CCC5[C@@]6(C)C[C@H](O)[C@H](O[C@@H]7O[C@H](CO[C@@H]8OC[C@H](O)[C@H](O)[C@H]8O)[C@@H](O)[C@H](O)[C@H]7O)C(C)(C)C6CC[C@@]5(C)[C@]3(C)C[C@H]4O)OC[C@@H](O)[C@@H]2O)[C@H](O)[C@H](O[C@@H]2OC[C@](O)(CO)[C@H]2O)[C@H]1O[C@@H]1OC[C@H](O)[C@H](O[C@@H]2OC[C@@H](O)[C@H](O)[C@H]2O)[C@H]1O (stereo not given in full)	8.93%				-4.16% [at 11.2 µM]	0.994% [at 11.2 µM]
CC1=CCC2C(C)(CO)CCCC2(C)C1CC12OC1C(O)C(CO)=CC2O (stereo not given)	12.2%	inactive	inactive			
C/C1=C\CC[C@H](C)CCO[C@@H]2O[C@H](CO[C@@H]3OC[C@](O)(COC1=O)[C@H]3O)[C@@H](O)[C@H](O)[C@H]2O	18.8%	inactive	inactive			
CC1(C)[C@@H]2CC=C(CO[C@@H]3O[C@H](CO[C@@H]4OC[C@H](O)[C@H](O)[C@H]4O)[C@@H](O)[C@H](O)[C@H]3O)[C@H]1C2	-4.46%	inactive	inactive			
C=CC(C)(CCC=C(C)C)O[C@@H]1O[C@H](CO)[C@@H](O)[C@H](O)[C@H]1O (stereo not given in full)	3.57%	inactive	inactive			
CC(=O)O[C@@H]1C[C@H](O)[C@@]23CO[C@H](O)[C@]1(C)C2C[C@@H](O)[C@]1(C)C3C(=O)[C@H](OC(C)=O)[C@@]2(C)[C@H](c3ccoc3)C[C@H]3O[C@]321 (stereo not given in full)	-1.79%	inactive	inactive			
C[C@@H]1O[C@@H](O[C@H]2[C@H](OC(=O)[C@]34CCC(C)(C)C[C@H]3C3=CCC5[C@@]6(C)CC[C@H](O[C@@H]7O[C@H](CO[C@@H]8OC[C@H](O)[C@H](O)[C@H]8O)[C@@H](O)[C@H](O)[C@H]7O)C(C)(C)C6CC[C@@]5(C)[C@]3(C)C[C@H]4O)OC[C@@H](O)[C@@H]2O)[C@H](O)[C@H](O[C@@H]2OC[C@](O)(CO)[C@H]2O)[C@H]1O[C@@H]1OC[C@H](O)[C@H](O[C@@H]2OC[C@@H](O)[C@H](O)[C@H]2O)[C@H]1O (stereo not given in full)	5.36%				7.19% [at 11.2 µM]	10.7% [at 11.2 µM]
CC1(C)CC[C@]2(C(=O)OC3OC(CO)C(O)C(O)C3O)CC[C@]3(C)C(=CCC4[C@@]5(C)CC[C@H](OC6OC(C(=O)O)C(O)C(OC7OC(CO)C(O)C(O)C7O)C6O)C(C)(C)C5CC[C@]43C)C2C1 (stereo not given in full)	-22.1%	inactive	inactive			
